High-throughput results (PubChem)
Pf growth 96h – P. falciparum growth inhibition at 96 hour, primary screen for plastid delayed-death inhibitors; P. falciparum luciferase reporter growth, 96 h; Potency, µM (top dose mostly 28.7 µM), for inactives: at the highest dose activity change, negative = inhibition, most hits filed as inhibitors; 320,000 compounds, 6.9% hits; AID 504834; further: potency means the concentration at half of the fitted maximal effect; on the % scale 0 is the no-effect control and ±100 the full control effect
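Compounds incubated with erythrocytes infected by luciferase-expressing P. falciparum (2% hematocrit, 0.05% parasitemia final) for 96 hours, 37 C in 5% CO2. Growth inhibition scored as decreased luciferase luminescence.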
Shiga toxin inh – blocks Shiga toxin action in Vero cells; Vero cells, Shiga toxin protein synthesis inhibition reporter; inhibition, % at 38.7 µM; 290,000 compounds, 9.2% hits; AID 2315; in the data active means inhibition mostly above about 28%, no sharp cut-off; inactive means mostly below about 43%; further: 0% is about no effect
LASV entry inh – inhibitors of Lassa virus binding or cell entry; Lassa virus pseudotype entry inhibition, cell reporter; 300,000 compounds, 1.2% hits; Potency, µM (doses to about 37.9 µM), for inactives: top-dose activity change, negative = inhibition, hits mostly inhibitors; calls by dose curve; tested in HEK293 cells; further: potency means the concentration at half of the fitted maximal effect; on the % scale 0 is the no-effect control and ±100 the full control effect; nearly all actives have a fitted effect of over 50% in size
CHX counter – counter-screen for Shiga toxin inhibitors: cycloheximide protein synthesis inhibition. cell reporter, cycloheximide protein synthesis inhibition counterscreen. max response, %. 300,000 compounds, 12% hits. AID 2314; in the data active means max response mostly above about 13%, no sharp cut-off; inactive means mostly below about 14%; further: read at 38.3 µM for the half of the compounds with a filed dose; 0% is about no effect
MARV entry inh – Marburg virus entry inhibition. Potency, µM (series often up to 37.8 µM), for inactives: top-dose activity change, negative = inhibition, actives largely listed as inhibitors. 300,000 compounds, 1.8% hits. AID 540276. Marburg virus pseudotyped entry inhibition, cell reporter; calls by dose curve; tested in HEK293 cells; further: potency means the concentration at half of the fitted maximal effect; on the % scale 0 is the no-effect control and ±100 the full control effect
Pf growth 48h – inhibits P. falciparum growth in the first generation, 48 h. AID 504832. P. falciparum luciferase growth in erythrocytes, 48 h. 310,000 compounds, 5.9% hits. Potency, µM (highest dose often 28.7 µM), for inactives: top-dose activity change, negative = inhibition, most hits filed as inhibitors; further: potency means the concentration at half of the fitted maximal effect; on the % scale 0 is the no-effect control and ±100 the full control effect
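Erythrocytes infected with P. falciparum carrying an integrated firefly luciferase reporter (2% hematocrit, 0.1% parasitemia final) were exposed to compounds in RPMI 1640 with 0.5% Albumax at 37 C, 5% CO2. Growth inhibition was scored as reduced luminescence.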
* marks the source's active call; other numbers are inactive results; i = inactive; u = inconclusive; x = not tested or not shown; [ ] = another dose, or the depositor's remark. An excerpt weighted towards active compounds, which were near 19% of everything screened. Unless noted, the call rests on the fitted dose curve; in most records, active means well fitted inhibition curve with a large enough effect; inconclusive means small, poorly fitted or top-dose-only effect, or another doubt; inactive means no such curve, though single readings can be large or run the other way.

SMILES	Pf growth 96h	Shiga toxin inh	LASV entry inh	CHX counter	MARV entry inh	Pf growth 48h
CC(Sc1ccc2c(c1)OCCO2)C(=O)Nc1ncc(Cl)cc1Cl (stereo unspecified)	43%	-11	3%	0	-13%	24%
C[C@H]1CN=C(N(C)C)N1CC1CCC(C(C)(C)C)CC1 (stereo partly specified)	u	x	x	x	x	7.4µM*
COc1ccc(CC(=O)N/N=C(\C)CC(=O)Nc2ccc3c(c2)OCCO3)cc1	-20%	-4	u	2	-1%[46.1 µM]	3%
Cc1ccc2nc(SC(C)C(=O)N3CCOCC3)[nH]c2c1 (stereo unspecified)	155%	79*	1%	44*	-1%[46.1 µM]	219%
COc1ccc(C2=Nc3ccc(Br)cc3C(c3ccccc3)N2CC(=O)NN)cc1 (stereo unspecified)	0%	-9	u	-1	-1%	13µM*
O=C(CNC(=O)c1ccccc1)NCC(=O)OCC(=O)c1ccc(F)cc1	5%	17	3%	2	2%	14%
CCN(CC)c1ccc(NC(=O)c2ccc(S(=O)(=O)N3CCOCC3)cc2)cc1	x	x	-17%	x	16%	x
COc1ccc(OC)c(C(=O)c2ccccn2)c1	11%	x	15%	-3	11%	-17%
NS(=O)(=O)c1ccc(NC(=O)COC(=O)COc2ccccc2)cc1	-10%	-8	x	26	x	6%
CCc1nn(C(CC)C(=O)NCc2ccc(OC)c(OC)c2)c(=O)c2cc3oc(C)cc3n12 (stereo unspecified)	x	x	0%[46.1 µM]	x	1%[46.1 µM]	x
N#C/C(=C(/O)C(Cl)(Cl)Cl)c1nc2ccccc2[nH]1	35%	18	x	13*	x	13%
COCCN1CCN(Cc2nc(Cc3ccc(OC)c(OC)c3)no2)CC1	-20%	-4	6%[46.1 µM]	-3	11%[46.1 µM]	6%
COc1cc(CN(C(=O)COc2ccccc2Cl)c2ccccn2)cc(OC)c1OC	x	x	1%[46.1 µM]	x	4%[46.1 µM]	x
CCc1nnc(N/N=C/c2ccccc2F)n1N	-22%	48	x	10	u	28%
COc1cc(/C=C/C2=NNC(=O)CC2)cc(OC)c1OC	16%	12	13%[46.1 µM]	-1	-7%[46.1 µM]	1%[0.00184 µM]
O=C(OC[C@@H](O)CO)c1ccccc1Nc1ccnc2cc(Cl)ccc12	1.6µM*	x	x	x	x	u
Cc1sc2nc(CN3CCCC3)nc(N3CCN(C(=O)c4ccco4)CC3)c2c1C	3.7µM*	27	8%[46.1 µM]	-3	u	u
O=C(CSc1ccccc1)Nc1ccc2c(c1)OCO2	-20%	65*	u	47*	u	169%
Cc1cc(C(F)(F)F)c(C#N)c(SCC(=O)Nc2nc3ccccc3s2)n1	332%	163*	u	112*	4.5µM*	227%
CC(=O)c1ccccc1OC(=O)c1c(F)cccc1F	18%	3	x	-2	x	8%
Cc1cc(C)c(C(=O)N2CCC(N3CCC(C(=O)NC(C)C)CC3)CC2)o1	12µM*	10	-11%	-1	u	u
Cc1cccc(-c2cc3nc(C)cc(NCCCn4ccnc4)n3n2)c1	x	-13	10%	19	u	u
O=C1c2ccccc2C(=O)N1CSc1nnnn1-c1ccccc1	-9%	-7	-7%	-3	-9%	-3%
Cc1ccc(CN2CCCn3nc(C(=O)NCCc4ccccc4C)cc3C2=O)cc1	x	x	8%[46.1 µM]	x	x	x
On1c(-c2ccc(Cl)cc2)nc2ccccc21	u	63*	12%	43*	-16%[46.1 µM]	i
SMILES	Pf growth 96h	Shiga toxin inh	LASV entry inh	CHX counter	MARV entry inh	Pf growth 48h
Cc1ccc(C)c(OCCC(=O)NNC(=O)c2cc(C)oc2C)c1	-19%	x	x	x	x	u
COCCNC(=S)N/N=C/c1ccc([N+](=O)[O-])cc1	40%	-9	-4%	0	-5%[46.1 µM]	4%
Cc1ccc2[nH]c(=O)c(CN(Cc3ccc4c(c3)OCO4)Cc3nnnn3Cc3ccco3)cc2c1	x	-14	-29%	-3	u	u
CCc1ccc(-c2cc(C)no2)cc1S(=O)(=O)N1CCOc2ccc(C)cc21	u	-3	x	2	x	2.9µM*
COCCCNC(=S)N1CCN(C(c2ccccc2)c2ccccc2)CC1	-8%	-2	-4%	-3	u	13µM*
C=C[C@]12CC[C@H](OC(C)=O)CC1=CCC1C2CC[C@@]2(C)C1CCC21OCCO1 (stereo partly specified)	x	x	8%[46.1 µM]	x	-3%[46.1 µM]	x
CC(=O)c1ccc([C@@H]2C=C[C@H](O)[C@@H](CO)O2)cc1	x	x	x	x	23%[14.2 µM]	x
Cc1nnc(NCc2n[nH]c(=O)c3ccccc23)c2ccccc12	24%	-23	-13%	-6	u	16%
COc1ccc(CCN2CC(C(=O)NCCc3ccc(C(F)(F)F)cc3)CCC2=O)cc1 (stereo unspecified)	u	-3	u	1	6%[46.1 µM]	-9%
O=C(COC(=O)COc1ccc(Cl)cc1Br)NCc1cccs1	27%	-17	2%	2	4%[46.1 µM]	17%
O=C(CCc1nc2ccccc2[nH]1)Nc1ccc2c(c1)OCO2	8%	107*	7%	19*	u	-23%
C=CCn1c(C)cc(C2=NNC(=NCc3ccccc3)SC2)c1C	10µM*	111*	u	62*	u	-20%
COC(=O)c1ccc(COc2ccccc2/C=C(\C#N)C(=O)Nc2c(C)cccc2C)cc1	13µM*	26	u	-3	11µM*	u
COc1ccc2c(c1)CC(C1(O)C(=O)Nc3ccccc31)C2=O (stereo unspecified)	35%	39	23%	-4	14%	-13%
Cc1cc(-c2ccccc2)nc(N/N=C/c2cccnc2)n1	u	22	x	2	-2%[46.1 µM]	28%
Cc1ccc(NC(=S)NC2CCSc3ccccc32)cc1 (stereo unspecified)	u	18	u	10	-15%[46.1 µM]	u
Cc1ccccc1N1CC(C(=O)Nc2nnc(SCc3ccccn3)s2)CC1=O (stereo unspecified)	7.4µM*	-8	x	-4	x	13µM*
CCOc1cc(-c2nc3ccccc3s2)ccc1O	1%	65*	2%	56*	12%[46.1 µM]	10%
CC1CCN(S(=O)(=O)c2ccc(NC(=O)CN3CCN(c4ccccc4)CC3)cc2)CC1	4%	8	u	-1	u	u
Cc1cc(C(=O)N2CCCC(C(=O)c3ccc(Oc4ccccc4)cc3)C2)n[nH]1 (stereo unspecified)	u	-2	x	-1	x	10µM*
Cn1c(-c2ccc(F)cc2)cnc1SCC(=O)Nc1ccccc1	u	7	1%	15	-1%[46.1 µM]	-2%
COC(=O)c1cc2ccccc2c(=O)s1	6%	9	-2%	15*	20%	45%
CC(C)(C)n1nnnc1C(c1cccnc1)N1CCOCC1 (stereo unspecified)	25%	-11	8%[46.1 µM]	-1	22%[46.1 µM]	0%
